Experimental data from PubChem BioAssay AID1159580 (chemical genetic matrix, 2015).
“And” between values parts separate entries of the source, which are not always exact repeats. Equal values may be shown once. In all, about 5,500 compounds went through this assay and about 2,000 (36%) were called active. Inconclusive results (about 18%) are left out. Rule as the data show it: active = normalized growth mostly below about 0.91 (no sharp cut-off); inconclusive = no clear call, values can overlap the other calls; inactive = mostly above about 0.92. The list shows a part of the results.

Experiment: chemical genetic growth profiling, strain panel (AID 1159580);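 also: tested at 20 µM; growth read once vehicle control cultures reached saturation at 30 °C; 1 = growth at the plate median or of vehicle wells; lower values mean less growth of the strain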
Settings: S. cerevisiae deletion strains, growth OD

Measured: normalized growth

CCC1C(=O)OCC1Cc1cncn1C (stereo not given)
inactive: locus YAL013W, strain DEP1, stronger effect = lower value 1.01 and 0.986 | locus YAL021C, strain ccr4, stronger effect = lower value 1.01 | locus YAL026C, strain drs2, stronger effect = lower value 1.01 and 1.02 | locus YAL030W, strain snc1, stronger effect = lower value 1.03 and 1.01 | locus YAL040C, strain CLN3, stronger effect = lower value 1.04 and 1.02 | locus YBL061C, strain skt5, stronger effect = lower value 1.03 and 1.02 | locus YBR009C, strain hhf1, stronger effect = lower value 1.01 and 1 | locus YBR021W, strain FUR4, stronger effect = lower value 0.985 and 1 | locus YBR023C, strain chs3, stronger effect = lower value 1.03 and 1.02 | locus YBR171W, strain sec66, stronger effect = lower value 1.02 and 1.03 | locus YBR229C, strain ROT2, stronger effect = lower value 1.01 | locus YBR231C, strain swc5, stronger effect = lower value 1.02 and 1.01 | locus YBR279W, strain paf1, stronger effect = lower value 1.03 and 1.01 | locus YCL011C, strain gbp2, stronger effect = lower value 1.03 and 1.02 | locus YCL016C, strain dcc1, stronger effect = lower value 1.03 and 1.02 | locus YCL029C, strain bik1, stronger effect = lower value 1.03 and 0.998 | locus YCL061C, strain MRC1 (second series), stronger effect = lower value 1.01 and 0.993 | locus YCL061C, strain MRC1, stronger effect = lower value 1.01 | locus YCL069W, strain vba3, stronger effect = lower value 1.02 and 1.01 | locus YCR088W, strain abp1, stronger effect = lower value 1.02 and 1 | locus YDL005C, strain med2, stronger effect = lower value 1.01 and 1.03 | locus YDL035C, strain GPR1, stronger effect = lower value 1.01 | locus YDL040C, strain nat1, stronger effect = lower value 1.02 and 1.01 | locus YDL074C, strain BRE1, stronger effect = lower value 1.02 and 1.03 | locus YDL101C, strain DUN1, stronger effect = lower value 1.02 | locus YDL134C, strain PPH21, stronger effect = lower value 1.01 and 1.02 | locus YDL185W, strain tfp1, stronger effect = lower value 1.02 and 1 | locus YDL192W, strain arf1, stronger effect = lower value 1.02 and 1 | locus YDR001C, strain nth1, stronger effect = lower value 1.01 and 1 | locus YDR069C, strain doa4, stronger effect = lower value 1.01 and 1.02 | locus YDR101C, strain arx1, stronger effect = lower value 1.02 and 0.975 | locus YDR137W, strain rgp1, stronger effect = lower value 1.05 and 1.1 | locus YDR159W, strain sac3, stronger effect = lower value 1.01 and 1.02 | locus YDR162C, strain NBP2, stronger effect = lower value 1.01 and 1.05 | locus YDR195W, strain ref2 1 and 0.98 | locus YDR297W, strain sur2, stronger effect = lower value 1.02 | locus YDR318W, strain mcm21, stronger effect = lower value 1.03 and 0.997 | locus YDR334W, strain swr1, stronger effect = lower value 1.01 and 1.02 | locus YDR335W, strain msn5, stronger effect = lower value 1.02 | locus YDR363W, strain ESC2, stronger effect = lower value 1.03 and 1.01 | locus YDR388W, stronger effect = lower value 1.02 and 0.992 | locus YDR392W, strain spt3, stronger effect = lower value 0.976 and 0.974 | locus YDR502C, strain sam2, stronger effect = lower value 1.04 and 1.01 | locus YEL003W, strain gim4, stronger effect = lower value 1.01 and 1.02 | locus YEL037C, strain rad23, stronger effect = lower value 1.01 | locus YEL061C, strain CIN8 (second series), stronger effect = lower value 1.02 and 1.03 | locus YEL061C, strain CIN8, stronger effect = lower value 1.01 | locus YER002W, strain NOP16, stronger effect = lower value 1.02 and 0.975 | locus YER015W, strain faa2, stronger effect = lower value 1.02 and 1.01 | locus YER016W, strain bim1, stronger effect = lower value 1.01 | locus YER110C, stronger effect = lower value 1.02 and 0.99 | locus YER111C, strain swi4, stronger effect = lower value 1.02 | locus YER155C, strain BEM2 (second series), stronger effect = lower value 1.01 and 1.03 | locus YER155C, strain BEM2, stronger effect = lower value 0.99 and 1 | locus YER167W, strain BCK2, stronger effect = lower value 1.01 and 1.02 | locus YFR010W, strain ubp6, stronger effect = lower value 1.03 and 1 | locus YGL078C, strain dbp3, stronger effect = lower value 1.01 and 1 | locus YGL086W, strain mad1, stronger effect = lower value 1 and 0.996 | locus YGL167C, strain pmr1, stronger effect = lower value 1.03 | locus YGL173C, strain kem1, stronger effect = lower value 1.01 | locus YGL227W, strain vid30, stronger effect = lower value 1.02 | locus YGL240W, strain doc1, stronger effect = lower value 1.01 | locus YGL248W, strain PDE1, stronger effect = lower value 1.01 and 1.02 | locus YGL253W, strain hxk2, stronger effect = lower value 1.01 | locus YGR078C, strain PAC10, stronger effect = lower value 1.04 and 1 and 1.02 | locus YGR135W, strain pre9, stronger effect = lower value 1.01 | locus YGR229C, strain SMI1, stronger effect = lower value 1.02 and 1 and 0.999 | locus YGR252W, strain gcn5, stronger effect = lower value 0.969 and 0.983 | locus YHR013C, strain ard1, stronger effect = lower value 1.06 and 1.01 | locus YHR027C, strain rpn1, stronger effect = lower value 1.02 | locus YHR030C, strain SLT2, stronger effect = lower value 1.01 and 0.975 | locus YHR079C, strain IRE1 (second series), stronger effect = lower value 1.03 and 0.989 | locus YHR079C, strain IRE1, stronger effect = lower value 0.975 | locus YHR094C, strain hxt1, stronger effect = lower value 1.02 and 0.997 | locus YHR129C, strain ARP1, stronger effect = lower value 1.01 | locus YHR142W, strain chs7, stronger effect = lower value 1.03 and 1.01 | locus YHR200W, strain rpn10, stronger effect = lower value 1.01 and 0.999 | locus YIL066C, strain RNR3, stronger effect = lower value 1.02 and 1.01 | locus YIL073C, strain SPO22, stronger effect = lower value 1.06 and 1.02 | locus YIL125W, strain kgd1, stronger effect = lower value 0.997 and 1.01 | locus YIR030C, strain dcg1, stronger effect = lower value 1.02 and 0.993 | locus YJL092W, strain hpr5, stronger effect = lower value 1.01 | locus YJL095W, strain BCK1 (second series), stronger effect = lower value 1.02 | locus YJL095W, strain BCK1, stronger effect = lower value 1.03 and 0.988 and 1.01 | locus YJL115W, strain asf1, stronger effect = lower value 1.01 and 1.02 | locus YJL129C, strain trk1, stronger effect = lower value 1.04 and 1.03 | locus YJL134W, strain LCB3, stronger effect = lower value 1.01 | locus YJL154C, strain vps35, stronger effect = lower value 1.02 and 1.01 | locus YJL164C, strain tpk1, stronger effect = lower value 1.01 and 1.02 | locus YJL166W, strain qcr8, stronger effect = lower value 1.02 | locus YJL168C, strain set2, stronger effect = lower value 1.01 and 0.999 | locus YJL187C, strain SWE1 (second series), stronger effect = lower value 1.02 and 1.01 | locus YJL187C, strain SWE1, stronger effect = lower value 1.02 and 1.01 | locus YJR043C, strain POL32, stronger effect = lower value 1.02 and 1 | locus YJR066W, strain TOR1, stronger effect = lower value 0.971
